Laboratory results taken from ChEMBL document CHEMBL5308504, “Tm Shift (DSF) assay results for EUbOPEN Chemogenomics Library” (2023).
Several values for one entry are separate records, joined by “and”; a condition that tells them apart may be missing. Identical values can stand only once.

How the values were obtained:
[1] = molecular target: Bromodomain-containing protein 4 (Homo sapiens) (UniProt O60885); conditions: Compound concentration 20.0 uM, Protein concentration 2.0 uM, Result type QC Liability
[2] = molecular target: T1, Transcription intermediary factor 1-alpha (Homo sapiens) (UniProt O15164); conditions: Compound concentration 20.0 uM, Protein concentration 2.0 uM, Result type QC Liability
T1 sequence (whole entry): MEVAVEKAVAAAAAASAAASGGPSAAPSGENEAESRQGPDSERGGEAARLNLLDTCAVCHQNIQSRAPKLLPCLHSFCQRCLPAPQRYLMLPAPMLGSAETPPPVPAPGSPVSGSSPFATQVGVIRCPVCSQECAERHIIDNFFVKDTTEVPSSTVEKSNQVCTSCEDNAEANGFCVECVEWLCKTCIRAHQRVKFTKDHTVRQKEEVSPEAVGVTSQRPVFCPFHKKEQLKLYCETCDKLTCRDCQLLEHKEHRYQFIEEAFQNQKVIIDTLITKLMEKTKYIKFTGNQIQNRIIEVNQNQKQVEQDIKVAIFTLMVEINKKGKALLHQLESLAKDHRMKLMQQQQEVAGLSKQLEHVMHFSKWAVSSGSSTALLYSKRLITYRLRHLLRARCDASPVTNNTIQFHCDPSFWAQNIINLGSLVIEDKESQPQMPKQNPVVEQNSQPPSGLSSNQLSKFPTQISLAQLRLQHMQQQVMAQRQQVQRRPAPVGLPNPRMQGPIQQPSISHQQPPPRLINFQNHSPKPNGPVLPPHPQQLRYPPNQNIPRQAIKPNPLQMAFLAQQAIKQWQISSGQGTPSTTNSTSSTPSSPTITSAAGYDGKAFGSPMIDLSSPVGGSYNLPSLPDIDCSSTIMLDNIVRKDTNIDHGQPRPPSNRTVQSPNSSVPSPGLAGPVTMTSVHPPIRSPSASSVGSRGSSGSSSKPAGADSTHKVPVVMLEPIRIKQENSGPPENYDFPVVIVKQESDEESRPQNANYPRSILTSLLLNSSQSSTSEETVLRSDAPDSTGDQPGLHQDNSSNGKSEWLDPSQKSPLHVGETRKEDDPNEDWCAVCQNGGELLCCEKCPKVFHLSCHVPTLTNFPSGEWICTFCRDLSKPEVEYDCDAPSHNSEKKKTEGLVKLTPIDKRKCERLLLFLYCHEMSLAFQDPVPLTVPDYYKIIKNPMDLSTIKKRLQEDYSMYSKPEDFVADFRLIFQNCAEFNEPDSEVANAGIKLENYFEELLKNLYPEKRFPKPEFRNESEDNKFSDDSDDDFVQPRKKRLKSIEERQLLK

SMILES | ΔTm [1] | ΔTm [2]
Fc1ccc(-c2nc(-c3ccc4ccccc4c3F)[nH]c2-c2ccncc2)cc1 | -0.46 °C | -0.4 °C
Cc1nccc(COC(=O)N2C[C@@H]3[C@@H](CNC(=O)c4ccc5[nH]nnc5c4)[C@@H]3C2)n1 | -4.78 °C | 0.34 °C
CC(=O)c1ccc2c(c1)/C(=C(/Nc1cccc(C#N)c1)c1ccc3c(c1)OCCO3)C(=O)N2 | -1.21 °C | -2.47 °C
CN(C)CCC[C@@]1(c2ccc(F)cc2)OCc2cc(C#N)ccc21 | -1.59 °C | -0.51 °C
CCN(CC)C/C=C/C(=O)Nc1cc2c(Nc3ccc(F)c(Cl)c3)ncnc2cc1OCC1CC1 | -1.26 °C | -0.54 °C
O=C(Nc1snnc1C(=O)Nc1ccc(N2CCCC2)cc1)c1cncc(C(F)(F)F)c1 | -0.7 °C | -1.14 °C
N#Cc1ccc(COc2ccc(Br)cc2CNCCO)cn1 | -0.82 °C | -0.53 °C
CC[C@H](CC(=O)O)n1c(=O)c2ncccc2n(Cc2cn(C)c3cc(C)cc(C)c23)c1=O | -1.38 °C and -3.06 °C | 0.26 °C and -1.81 °C
CC1CN(CC(=O)N2CC(C)(C)c3nc(CO)c(Cc4ccc(F)cc4)cc32)C(CN2CCOCC2C)CN1 (centres undefined) | -2.32 °C | -3.23 °C
FC(F)(F)c1ccc(CNc2ccc(Cc3c[nH]c4ncc(Cl)cc34)cn2)cn1 | 2 °C | 1.98 °C
O=C(Cc1ccccc1[N+](=O)[O-])Nc1ccc(-c2ccc(C(O)(C(F)(F)F)C(F)(F)F)cc2F)cc1 | -0.72 °C | 0.45 °C
Cn1cc(-n2cnc3c(NCc4nc5cc(Cl)c(Cl)cc5[nH]4)nc(N4CCOCC4)nc32)cn1 | 0.71 °C | -0.85 °C
